# Compound activity: PubChem BioAssay, Sanford-Burnham Center for Chemical Genomics
# Sampled rows, rich in hits. Any-hit rate of the full collection: about 31%.
# CYP2C19 inhib = blocks human cytochrome P450 2C19; inhibition, % at 5 µM; actives 21% (n = 96,000); AID 778; CYP2C19 Supersomes, luciferin-H EGE luminescence, 30 min;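 active means CYP2C19 inhibition above a set limit at 5 µM in the primary screen, cut at about 50% in these data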
# Target sequence (P33261 whole entry, looked up): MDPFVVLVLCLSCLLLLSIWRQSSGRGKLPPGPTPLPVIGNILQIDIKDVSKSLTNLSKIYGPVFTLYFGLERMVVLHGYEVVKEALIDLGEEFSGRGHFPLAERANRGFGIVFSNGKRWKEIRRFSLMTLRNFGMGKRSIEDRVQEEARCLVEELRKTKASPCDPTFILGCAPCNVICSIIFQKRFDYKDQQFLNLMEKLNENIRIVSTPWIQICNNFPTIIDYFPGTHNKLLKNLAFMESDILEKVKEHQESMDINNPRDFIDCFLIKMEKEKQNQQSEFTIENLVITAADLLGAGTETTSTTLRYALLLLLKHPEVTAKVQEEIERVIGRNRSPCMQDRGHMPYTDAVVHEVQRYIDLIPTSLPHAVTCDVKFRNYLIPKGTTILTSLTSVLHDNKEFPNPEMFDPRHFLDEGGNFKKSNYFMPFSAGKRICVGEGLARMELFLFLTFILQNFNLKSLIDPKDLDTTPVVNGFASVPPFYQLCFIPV
# CYP2C9 inh = inhibitors of human CYP2C9; CYP2C9 Supersomes, luciferin-H conversion, luminescence; inhibition, % at 5 µM; actives 20% (n = 96,000); AID 777;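 active means blocking of liver enzyme CYP2C9 beyond about 50% at 5 µM, limit read from the data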
# CYP2C19 act = increases human CYP2C19 enzyme activity; P33261; recombinant CYP2C19, luciferin-H EGE luminescence; active compounds read high; 0 = fully inhibited enzyme, 1 = untreated enzyme; activation factor at 5 µM; 96,000 tested, under 10 active;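 active means activation factor of at least 2 at 5 µM in the primary screen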
# CYP2C9 act = activators of human CYP2C9; recombinant CYP2C9, luciferin-H conversion, luminescence; active compounds read high; factor 1 = untreated enzyme, 0 = blocked; P11712; actives 1.4% (n = 96,000); activation factor at 5 µM;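 active means activation factor of 2 or more for CYP2C9 at a 5 µM dose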
# PLAP act = activators of human placental alkaline phosphatase. P05187. purified PLAP enzyme, luminescent substrate read-out; active compounds read high. activation fold at 20 µM. actives 1.2% (n = 96,000); in the data active means activation fold above about 2
# A number is an active result; n = inactive.
SMILES,CYP2C19 inhib,CYP2C9 inh,CYP2C19 act,CYP2C9 act,PLAP act
CS(=O)(=O)NCCOc1ccc(S(=O)(=O)N2CCCc3ccccc32)cc1,75,n,n,2.1,n
CN(CC(N)=O)S(=O)(=O)c1ccc(F)cc1,n,n,n,n,n
Cc1occc1-c1nnc(SCC(=O)Nc2ccccc2)n1CCc1ccccc1,92.0,84.7,n,n,n
Cc1cc(NS(=O)(=O)c2cccs2)no1,n,n,n,n,n
O=C(NCc1ccccn1)C1CCCN(S(=O)(=O)c2ccccc2)C1 (centres undefined),n,n,n,n,n
CC1(C)Cc2nc3sc4c(SCC(=O)NCc5ccccc5)ncnc4c3cc2CO1,83.4,72.9,n,n,n
CC(OC(=O)C1=COCCO1)C(=O)Nc1ccc(Oc2ccccc2)cc1 (centres undefined),n,n,n,n,n
CCOC(=O)C1=C(NC#N)OC(C)=C(C)C1c1ccc(O)cc1 (centres undefined),96,70,n,n,n
CCOC(=O)N1CCC(N2CC34C=CC(O3)C(C(=O)Nc3ccc(OCC)cc3)C4C2=O)CC1 (centres undefined),n,n,n,n,n
CC1CN(C(=O)Nc2ccc3c(c2)OCO3)CC(C)O1 (centres undefined),n,n,n,n,n
Cc1nn2c(-c3ccccc3)c(-c3ccccc3)nc2[nH]c1=O,n,n,n,n,n
c1ccc(-c2noc(-c3ccc4c(c3)OCO4)n2)nc1,79.4,92.0,n,n,n
Cc1ccc2nc(SCCCCOc3ccccc3)[nH]c2c1,63,72,n,n,n
CCCc1cn(S(=O)(=O)c2ccc(OC)cc2OC)nc1N,n,n,n,n,n
Cc1ccc(OCc2nn3c(-c4n[nH]c5c4CCC5)nnc3s2)cc1,n,n,n,n,n
N/C(Cc1cccs1)=N\OC(=O)COc1ccccc1,n,n,n,n,n
COc1ccc(CNC(=O)CN(C(=O)c2cc3sccc3n2C)C2CCCC2)cc1,n,n,n,n,n
CC(C)OC(=O)c1nn2c(C(F)(F)F)cc(-c3ccc(Br)o3)nc2c1Br,n,n,n,n,n
Oc1ccc(/C=N/Nc2nccnc2Cl)cc1,98,100,n,n,n
CCN(CC)c1ccc(-n2c(C)cc(C=O)c2C)cc1,83,n,n,n,n
COc1ccc(N(CC(=O)N2CCc3ccccc3C2)S(=O)(=O)c2c(C)nn(C)c2C)cc1,91,64,n,n,n
O=C(NNC(=O)C1CCCO1)c1ccccc1Cl (centres undefined),n,n,n,n,2
CCCCCC(/C=N/Nc1ccc(S(=O)(=O)N2CCOCC2)cc1[N+](=O)[O-])=C\c1ccccc1,n,82,n,n,n
Cc1cccc(C(=O)NC(=S)Nc2ccc(S(=O)(=O)N3CCCCC3)cc2)c1,n,n,n,n,n
O=c1/c(=C/c2ccccn2)sc2nc3ccccc3n12,71.0,53.6,n,n,n
SMILES,CYP2C19 inhib,CYP2C9 inh,CYP2C19 act,CYP2C9 act,PLAP act
C=CCOC(=O)COc1ccc2c(C)c(C)c(=O)oc2c1,55,n,n,n,n
CCCN(CCC)C(=O)Cn1c(=O)n(CCCCC(=O)NC2CCCC2)c(=O)c2ccccc21,n,n,n,n,n
Cc1cc(C#N)c(C)n1-c1cc(C(F)(F)F)ccc1N1CCOCC1,99.4,n,n,n,n
CC1(C(=O)O)CCC(C(=O)NCCc2ccccc2)C1(C)C (centres undefined),n,n,n,n,n
Cc1ccc2c(c1)NC(=O)C(CC(=O)N(C)Cc1ccccc1)O2 (centres undefined),n,n,n,n,n
COC(=O)c1cn(CCOc2ccccc2F)c2ccccc12,98,99,n,n,n
Cc1ccc(-n2c3c(c(=O)[nH]c2=S)C(C(F)(F)F)(C(F)(F)F)NC(=O)N3)cc1,n,54,n,n,n
COCCCN1C(=O)c2ccc(C(=O)Nc3ccccc3OC)cc2C1=O,n,n,n,2,n
NC1(N)OC(CN2C(=O)c3ccccc3C2=O)CS1 (centres undefined),52,n,n,n,n
CCCCOc1cccc(OCCCC)c1C(=O)Nc1cc(C)on1,n,n,n,n,n
CCOC(=O)Nc1ccc2c(c1)OCO2,n,n,n,n,n
O=C(CN1C(=O)CC(c2ccccc2)=Nc2ccccc21)NCc1ccco1,n,71,n,n,n
c1ccc(N2CCN(c3ccc4nncn4n3)CC2)nc1,89,79,n,n,n
c1ccc(C2(c3ccccc3)OCC(Cn3cncn3)O2)cc1 (centres undefined),66,52,n,n,n
COc1ccc(OC)c2c1CC(C)(C)NC2=O,n,n,n,n,n
CCN(c1cccc(C(F)(F)F)c1)S(=O)(=O)c1ccc2c(c1)CCN2C(C)=O,61,n,n,n,n
Cc1ccc(-n2ncc(C#N)c2/N=C/N(C)C)cc1,n,n,n,n,n
Cc1ccccc1-c1nc(CN2CCC(C(=O)NCc3cccnc3)CC2)c(C)o1,n,n,n,n,n
CN1CCN(c2ccc([N+](=O)[O-])cc2NC(=O)c2ccccc2Cl)CC1,n,n,n,n,n
CC1(C)Cc2c(ccc3ccccc23)C(NNC(=O)c2cccnc2)=N1,n,n,n,n,n
CC(=O)Nc1ccc(S(=O)(=O)NCC(=O)OCC(=O)N2CCc3ccccc32)cc1,n,71,n,n,n
COc1cccc(-c2nnc(SCc3ccccn3)n2C)c1,n,n,n,n,n
Fc1ccc2c(c1)C(c1ccncc1)=NNC(c1cccnc1)=N2,51,54,n,n,n
COc1ccccc1NC(=O)CSc1nnc(C2CCCCC2)o1,56,n,n,n,n
Cc1nn(C)c(=O)n1-c1ccc(OCc2ccccc2)cc1,56,n,n,n,n
SMILES,CYP2C19 inhib,CYP2C9 inh,CYP2C19 act,CYP2C9 act,PLAP act
CCOC(=O)c1sc(NC(=O)COC(=O)c2ccco2)nc1C,n,n,n,n,n
CC1(C)CC(=O)N(c2ccccc2)C1(C)O (centres undefined),n,n,n,n,n
Cc1ccc(C)c(OCCCCCn2ccnc2)c1,100,100,n,n,n
COc1ccccc1NC(=O)N1CCc2[nH]c3ccc(Cl)cc3c2C1,n,n,n,n,n
CN(CC(=O)NCc1cccc(F)c1)C(=O)c1ccco1,n,n,n,n,n
CCOC(=O)c1cc(NC(=O)c2ccc(Cl)cc2)c(=O)n2c1oc1ccc(Cl)cc12,n,n,n,n,n
CC1=C(C(=O)OC(C)C)C(c2cccs2)N2C(=O)CCSC2=N1 (centres undefined),50.8,n,n,n,n
